Screening data as filed in PubChem.
Most compounds without a hit are left out; they make up all but 19% or so of the library.
KB-3-1 tox: KB-3-1 parental cell cytotoxicity | KB-3-1 viability, CellTiter-Glo ATP luminescence, 72 h | Potency, µM (highest dose often 46.1 µM), hits mostly cytotoxic | 400,000 tested, 1.4% active; further: nearly all actives have a fitted effect of over 60% in size
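KB-3-1 cells, DMEM (no phenol red) + 10% FBS; compound by pin transfer, 72 h, 37 °C. Readout: CellTiter-Glo luminescence after 10 min. Data normalized, curve-fitted.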
HT1080-NT tox: kills 2HG-producing HT-1080-NT fibrosarcoma cells; Potency, µM (series often up to 46.1 µM), hits mostly cytotoxic; HT-1080-NT fibrosarcoma viability, CellTiter-Glo ATP luminescence, 48 h; 360,000 tested, 1.6% active;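 further: NT is the 2HG producing partner of a matched IDH1 knockdown line; nearly all actives have a fitted effect of over 55% in size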
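Read-out is CellTiter-Glo luminescence after 10 minutes at room temperature, following 48 hours' compound treatment of HT-1080-NT cells (750 cells/well, RPMI, 5% FBS, 37 degrees C).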
KB-V1 MDR tox: KB-V1 MDR subline cytotoxicity. KB-V1 MDR cells viability, CellTiter-Glo, 72 h. Potency, µM (doses to about 46.1 µM), hits mostly cytotoxic. 400,000 tested, 3.4% active. AID 1347076; further: nearly all actives have a fitted effect of over 60% in size
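Cytotoxicity via CellTiter-Glo luminescence after 72 h compound exposure at 37 degrees C. Cells: drug-selected KB-V1 line, DMEM phenol-red free plus 10% FBS. Compounds tested at multiple concentrations; normalized data fitted to concentration-effect curves.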
TDP1 cell CPT: DT40-hTDP1 cell growth loss with CPT. chicken DT40 Tdp1-/-;hTDP1 cells + 20 nM CPT, ATP luminescence, 48 h. Potency, µM (titrated, usually from 46.2 µM), actives largely listed as inhibitors. 420,000 tested, 12% active; further: nearly all actives have a fitted effect of over 55% in size
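Chicken DT40 Tdp1-/- cells complemented with human TDP1, 400 cells/well, exposed to compounds plus 20 nM camptothecin for at least 48 h at 37 C; viability read as ATP content by CellTiter-Glo luminescence.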
HT1080 IDH1KD tx: HT-1080 IDH1 knockdown cell toxicity (counter line). Potency, µM (series often up to 46.1 µM), actives largely listed as cytotoxic. 360,000 tested, 2% active. HT-1080 IDH1 knockdown viability, ATP luminescence, 48 h
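% activity derives from luminescence (CellTiter-Glo), normalised to DMSO and no-cell wells. HT-1080-IDH1KD cells, 750/well, had 48 h compound exposure at 37 °C.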
DT40 TDP1 no CPT: qHTS for Inhibitors of human tyrosyl-DNA phosphodiesterase 1 (TDP1): qHTS in cells in absence of CPT | DT40 Tdp1-/- hTDP1 cells, no CPT, ATP luminescence, 48 h | Potency, µM (series often up to 46.2 µM), usual class: inhibitors | 420,000 tested, 15% active | AID 686978, 2013; further: nearly all actives have a fitted effect of over 55% in size
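Growth of hTDP1-complemented DT40 Tdp1-knockout cells is measured by ATP luminescence after at least 48 hr compound exposure at 37 °C, with DMSO substituting for the 20 nM CPT used in the parallel screen.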
Numbers stand for hits; - = inactive; ? = inconclusive; . = no result shown; [ ] = dose if it differs, or a comment. The call rests on the fitted dose curve; in most records, active means well fitted curve in the direction sought with a large enough effect; inconclusive means small, poorly fitted or top-dose-only effect, or another doubt; inactive means no such curve, though single readings can be large; an effect the other way counts as inactive or inconclusive.

SMILES	KB-3-1 tox	HT1080-NT tox	KB-V1 MDR tox	TDP1 cell CPT	HT1080 IDH1KD tx	DT40 TDP1 no CPT
Cc1nc2cccnc2n1-c1cccc(C(=O)NCCc2ccc(S(N)(=O)=O)cc2)c1	.	.	.	-	.	-
COc1ccc(NC(=O)CSc2nc(=O)n(CCN3CCOCC3)c3c2CCC3)c(OC)c1	-	-	-	-	-	-
O=C(NNC(=S)Nc1cccc(C(F)(F)F)c1)c1ccccc1Cl	?	18µM	?	?	?	18µM
O=C(NCC1COc2ccccc2O1)c1ccc(Br)s1 (centres undefined)	-	-	-	-	-	?
O=C(CCc1nnc(-c2ccc(-c3ccccc3)cc2)o1)N1CCCCC1	-	-	-	?	-	21µM
CC1(C)Cc2ccccc2-c2nc(NCCO)n(-c3ccccc3)c(=O)c21	-	-	-	18µM	-	18µM
COc1ccc(-c2csc(N3CCN(C(=O)c4ccco4)CC3)n2)cc1	?	-	-	?	-	?
CC1CCCC(NC(=O)CCN2C(=O)COc3ccccc32)C1C (centres undefined)	-	-	-	-	-	-
COc1cc(-c2nc3ccc(C)cn3c2Nc2ccc(Cl)cc2)ccc1O	-	.	-	16µM	.	18µM
CCOC(=O)c1ccccc1NC(=O)c1sc2ncn(Cc3cccc(F)c3)c(=O)c2c1C	-	.	-	?	.	-
COc1cc(O)sc1C=Nc1ccc(Cl)cc1Cl	-	-	20.6µM	-	-	-
CCOC(=O)C(=CNc1ccc(S(N)(=O)=O)cc1)C(=O)OCC	-	-	-	-	-	-
CCCCOc1ccc(C(=O)CCN2CCOCC2)cc1	-	?	-	5.17µM	-	6.51µM
Cc1ccccc1C1N=C2Oc3ccccc3C=C2C(=O)N1 (centres undefined)	7.31µM	-	4.11µM	6.51µM	-	5.8µM
CCOC(=O)Cc1csc(NC(=O)c2ccc(C)cc2)n1	-	-	?	-	-	?
CCOC(=O)c1c(-c2ccc(C)cc2)csc1NC(=O)c1cc(=O)c2cc(Cl)ccc2o1	-	.	-	-	.	4.6µM
CCn1c(COc2ccccc2)nc2ccccc21	-	-	-	-	-	-
CCOCCCNC(=O)C(c1ccc(OC)cc1)N(Cc1ccc2c(c1)OCO2)C(=O)c1ccccc1O (centres undefined)	-	-	-	?	-	?
c1ccc2c(c1)nc(N1CCOCC1)c1c3ccccc3[nH]c21	-	-	20.6µM	?	-	?
Cc1ccc(CN2CCSc3ccc(C(=O)NCCc4ccccc4)cc32)cc1	-	.	-	23µM	.	23µM
O=C(O)CCC(=O)OCCCc1cc2ccccc2c(=O)o1	?	-	-	-	-	-
COc1ccc(CC(=O)Nc2cc(S(=O)(=O)N3CCCCC3)ccc2C)cc1OC	-	-	?	?	-	18µM
Cc1cccc(C)c1NC(=O)C1(C)CN(S(C)(=O)=O)CC(=O)N1CCCn1ccnc1 (centres undefined)	-	-	-	-	-	-
Cc1ccc(NC(=O)Cc2ccc(Cl)cc2)cc1S(=O)(=O)N1CCCCCC1	?	?	-	?	?	?
COc1ccc(S(=O)(=O)c2cnc3ccc(Cl)cc3c2N2CCCCC2C)cc1 (centres undefined)	?	.	?	16µM	.	23µM
SMILES	KB-3-1 tox	HT1080-NT tox	KB-V1 MDR tox	TDP1 cell CPT	HT1080 IDH1KD tx	DT40 TDP1 no CPT
CCc1nnc(N/N=C\c2ccc(OC(C)=O)c(OC)c2)n1N	-	?	-	-	18µM	-
CCOC(=O)c1[nH]c(C)c(C(=O)Nc2ccc(C)cc2C)c1C	2.59µM	?	3.66µM	2.31µM	11.6µM	1.3µM
CSc1cccc(NC(=O)N2CCN(S(=O)(=O)c3ccc4c(ccn4C)c3)CC2)c1	-	.	-	.	.	.
CCOc1ccc(CN2CCc3nc(N4CCN(c5ncccn5)CC4)ncc3C2)cc1OC	-	.	-	21µM	.	?
Cc1ccc(-n2c(O)c(/C=N/n3cnnc3)c3ccccc3c2=O)cc1	-	-	-	-	-	-
COc1cccc(/C=c2\s/c(=C\C(=O)C(C)(C)C)[nH]c2=O)c1	?	-	15µM	?	-	?
Cc1csc(CN(C)C(=O)CC2C(=O)NCCN2Cc2ccccc2C)n1 (centres undefined)	-	-	-	-	-	?
CCC(CC)C(=O)N(C)c1c(C)nc2c(OCc3ccccc3C(=O)OC)cccn12	-	-	-	?	-	16.4µM
C[C@@H]1CN([C@@H](C)CO)S(=O)(=O)c2ccc(Br)cc2O[C@H]1CN(C)C(=O)Cc1cccnc1	-	-	-	-	-	-
COC(=O)c1cnc(Nc2nc(C(N)Cc3ccccc3)cs2)nc1C(F)(F)F (centres undefined)	?	?	?	23µM	?	21µM
CCOc1ccc2[nH]c(=O)c(CN(CCN3CCCC3)C(=S)Nc3ccccc3OC)cc2c1	-	?	-	-	?	-
CCOC(=O)c1sc2cccc(F)c2c1S(=O)(=O)N1CCN(c2cccc(Cl)c2)CC1	-	.	-	?	.	?
NC(=S)N=Nc1c(O)[nH]c2c(Cl)cc(Cl)cc12	-	?	-	16.4µM	-	4.61µM
CCc1cccc(OCC(=O)Nc2ccccc2N2CCCC2)c1	-	-	?	?	-	?
CC(=O)c1cccc(NC(=O)C(C)OC(=O)c2ccc(-n3cnnn3)cc2)c1 (centres undefined)	-	-	-	?	-	?
Cc1cccc(NC(=O)COC(=O)c2ccccc2-c2nc3ccccc3s2)c1C	-	-	?	?	-	?
Cc1ccc(Cn2c(S(=O)(=O)O)nc3ccccc32)cc1	-	-	-	-	-	-
CC(C)(C)NCCOCCOc1ccccc1-c1ccccc1	-	-	23µM	12µM	-	?
COc1ccc(Nc2nc(-c3cccc(OC)c3O)nc3ccccc23)cc1	-	-	-	?	?	16.4µM
CCOC(=O)Cn1c(S(=O)(=O)Cc2ccc(Cl)cc2)nc(-c2ccccc2)c1-c1ccccc1	?	?	7.3µM	18µM	?	16µM
CCCCCCCNC(=O)C1(CC2CC(c3ccc(Cl)cc3)=NO2)CCN(C(=O)CCCCCBr)CC1 (centres undefined)	-	-	-	16.4µM	-	18.4µM
COc1ccc(C2/C=C\CN(C(=O)Nc3ccccc3-c3ccccc3)CC(=O)N2Cc2ccc(F)cc2)cc1 (centres undefined)	-	-	?	23µM	-	?
